# Screening data deposited in PubChem by Broad Institute.
# The list is not random: actives were taken first. Their share in the collection is about 7.4%.
# MITF inhib: inhibitors of MITF, primary screen, MITF inhibitor project, cell-based, luminescence. AID 2240, 2010. TRPM1 promoter luciferase, 24 h. inhibition, % (test concentration not listed). hit rate 0.28% among 37,000; in the data active = inhibition above about 85%;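 also: human melanocyte line stably carrying TRPM1 promoter luciferase reporter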
# PD-1 reverse act: activators reversing PD-1 mediated T-cell inhibition, primary screen, luminescence, primary human CD4 T cells, PD-L1 beads; CellTiter-Glo 96 h; activation, % (concentration not given with the values); 29,000 tested, under 10 active; call rule not given here;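 also: 0% = median vehicle wells and 100% = positive control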
# Hedgehog inh: Hedgehog pathway signaling inhibitors, primary screen, luminescence, Shh-LIGHT2 cells, Gli-luciferase; Shh-LIGHT2 Gli-luciferase reporter, 30 h; inhibition, % (no concentration beside the values); hit rate 2.1% among 22,000;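 active = mean inhibition across valid replicates above about 65%, limit read from the data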;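 also: pathway switched on by Shh-conditioned medium diluted 1 in 25 in low serum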
# YB-1 expression: inhibitors of YB-1 gene expression, primary screen, cell-based, fluorescence. hit rate 0.37% among 30,000. U2OS, qRT-PCR YB-1 vs CDIP delta delta Cp, 16 h; stronger effect = higher value; zero = DMSO, each unit about twofold. delta delta Cp (YB-1 minus CDIP) (test concentration not listed);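 active = delta delta Cp rounded down to an integer at or above 3, about 3 SD of DMSO wells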;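 also: higher means less YB-1 transcript or more CDIP transcript relative to DMSO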
# NOMO-1 viab: NOMO-1 AML cell viability reduction, primary screen, STK33 inhibitor project, CellTiter-Glo luminescence. NOMO-1 AML viability, 72 h. inhibition, % (test concentration not listed). hit rate 7.5% among 37,000. AID 2330, 2010; in the data active = inhibition above about 80%
# An asterisk follows results filed as active; · = no result given.
SMILES,MITF inhib,PD-1 reverse act,Hedgehog inh,YB-1 expression,NOMO-1 viab
Cc1cc(OC(=O)c2cccs2)c2c3c(c(=O)oc2c1)CCC3,-8,0,-9,0.41,9
C/C=C1/C[N+]2([O-])C3CC1C(CO)C2Cc1c3[nH]c2ccc(OC)cc12 (stereo not given),24,2,-10,-0.13,15
C=C(CO)C(=O)O[C@H]1C/C(C)=C\CC/C(CO)=C\[C@H]2OC(=O)C(=C)[C@H]12,-15,-18,7,-8.4,122*
C[C@@H]1O[C@@H](O[C@@H]2C=C3CC[C@@H]4C(CC[C@]5(C)[C@@H](c6ccc(=O)oc6)CC[C@]45O)[C@@]3(C)CC2)[C@H](O)[C@H](O)[C@H]1O (stereo not given in full),20,-16,23,1.8,108*
N#CC(C#N)=Cc1cc(O)c(O)c(O)c1,-10,0,42,-0.049,45
CC(C)(CN)CNc1ccc([N+](=O)[O-])c2cccnc12,20,·,·,·,73
CCCCC/C=C\C/C=C\C/C=C\C/C=C\CCCC(=O)NCc1ccc(O)c(OC)c1,8,·,41,0.037,117*
CCCN(CCC)C1CCc2ccc(O)cc2C1 (stereo not given),-5,·,-40,0.33,32
O=C1C=C2C=C[C@@H]3C[C@@]2(O1)[C@H]1CCCCN31,25,·,72*,-0.0014,91*
C[C@@H]1CN([C@@H](C)CO)C(=O)CCCn2cc(nn2)CO[C@@H]1CN(C)C(=O)Oc1ccc2ccccc2c1,·,·,·,-0.3,·
C=C(CO)C(=O)O[C@H]1CC(=C)[C@@H]2C[C@H](O)C(=C)[C@@H]2[C@H]2OC(=O)C(=C)[C@@H]21,-45,-4,90*,0.68,121*
Cc1ccc(OC(=O)N(C)C[C@@H]2OCc3cnnn3CCCC(=O)N([C@@H](C)CO)C[C@H]2C)cc1,·,·,·,0.26,·
CC(=O)OC[C@]12CCC(C)=C[C@H]1O[C@@H]1[C@H](O)[C@@H](OC(C)=O)[C@@]2(C)[C@]12CO2,92*,-10,109*,0.61,109*
